Most compounds without a hit are left out; they make up all but 1.6% or so of the library.
KCNQ2 inh – rat KCNQ2 potassium channel inhibitors, primary screen, cell-based, CHO-K1, FluxOR thallium flux, B-score. 20 min; active compounds read low. B-score at 10 µM. 310,000 tested, 1.1% active. AID 2156, 2009;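 active means fluorescence ratio B-score at most minus 3 library SDs, with starting brightness B-score within 2 library SDs, cut at about -5.5 in these data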
KCNQ2 pot – potentiators of rat KCNQ2 potassium channel; Potassium voltage-gated channel subfamily KQT member 2 (Rattus norvegicus), O88943; CHO-K1 KCNQ2, FluxOR thallium flux fluorescence; active compounds read high; B-score at 10 µM; 310,000 tested, 0.54% active;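 active means fluorescence ratio B-score at least 3 SD of library B-scores, with initial fluorescence B-score within 3 of them, cut at about 5.3 in these data; same plate scores as AID 2156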;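 further: B-score of peak minus minimum over baseline fluorescence ratio after K+ and Tl+ stimulus; positive B-score means potentiation of KCNQ2 with more thallium influx and brighter signal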
Kir21 confirm – mouse Kir2.1 channel blockers, retest, confirmation, cell-based, FluxOR thallium flux, duplicate. shares compounds with KCNQ2 pot. Kir2.1-expressing cells, FluxOR thallium flux fluorescence; active compounds read low. Tl flux remaining, % of negative control (active compounds read low), % at 10 µM. 2,300 tested, 41% active. AID 2032, 2009;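 active means Primary-screen hit whose thallium flux fell at least 3 control SD below untreated wells in both duplicates, with normal baseline fluorescence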;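 further: 0% = blank wells without stimulus and 100% = stimulated no-compound controls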
HEK293 Tl flux – parental HEK293 activity in Kir2.1 inhibitor counter-screen; shares compounds with KCNQ2 pot; parental HEK293 cells, FluxOR thallium flux fluorescence; 0% = unstimulated blank wells; FluxOR signal as % of negative control (100 = no effect), % at 10 µM; 2,300 tested, 19% active; AID 2105;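 active means dye signal at least 3 control SD above or below untreated wells in both duplicates, raw fluorescence within 3, either direction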;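 further: percent is based on the flux ratio of peak minus minimum fluorescence over baseline F0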
CHO-K1 Tl ctr – nonspecific thallium flux increase in parental CHO-K1, confirmation, counter-screen for KCNQ2 potentiator project, cell-based, FluxOR thallium flux, duplicate. AID 2282, 2010. 1,200 tested, 43% active. activity increase over 3SD of controls, % at 10 µM. shares compounds with KCNQ2 pot. parental CHO-K1 cells, FluxOR thallium flux fluorescence; zero = vehicle mean+3SD, 100% = vehicle-minus-blank window;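 active means signal rise of at least 3 SD above the untreated control mean, in both duplicate wells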;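 further: counter screen of KCNQ2 potentiator hits so any rise reflects channel-independent effects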
KCNQ1 pot spec – human KCNQ1 channel potentiation off-target, confirmation, selectivity assay for KCNQ2 potentiator project, cell-based, CHO, FluxOR thallium flux; activation over 3SD threshold, % at 10 µM; CHO KCNQ1 stable, FluxOR thallium flux fluorescence; beyond 3SD, as % of vehicle-control signal; 1,200 tested, 28% active; shares compounds with KCNQ2 pot;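 active means fluorescence ratio rise of at least 3 SD of vehicle wells above their mean, in both replicate wells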;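 further: 0% = vehicle mean plus 3 SD and 100% = vehicle minus unstimulated blank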
Target sequence (P51787 whole entry, looked up): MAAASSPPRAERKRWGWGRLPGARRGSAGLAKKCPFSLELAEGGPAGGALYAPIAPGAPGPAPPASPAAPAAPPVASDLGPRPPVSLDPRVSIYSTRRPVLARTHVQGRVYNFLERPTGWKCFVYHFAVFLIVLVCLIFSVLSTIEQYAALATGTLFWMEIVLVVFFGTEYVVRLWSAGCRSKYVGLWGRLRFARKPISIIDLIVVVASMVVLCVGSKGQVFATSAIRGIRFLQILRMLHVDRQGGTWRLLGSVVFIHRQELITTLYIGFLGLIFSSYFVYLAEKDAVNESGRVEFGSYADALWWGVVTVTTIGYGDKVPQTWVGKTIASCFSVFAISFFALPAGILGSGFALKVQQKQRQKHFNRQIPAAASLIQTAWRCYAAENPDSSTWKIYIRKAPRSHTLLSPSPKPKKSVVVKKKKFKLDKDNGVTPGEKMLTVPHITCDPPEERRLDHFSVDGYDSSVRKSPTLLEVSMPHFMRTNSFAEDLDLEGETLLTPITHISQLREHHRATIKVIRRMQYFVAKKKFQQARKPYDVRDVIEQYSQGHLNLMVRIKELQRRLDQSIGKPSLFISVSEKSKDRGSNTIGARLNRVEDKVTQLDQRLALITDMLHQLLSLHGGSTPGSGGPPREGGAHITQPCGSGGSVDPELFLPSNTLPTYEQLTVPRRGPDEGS
KCNQ2 pot conf – rat KCNQ2 channel potentiators, confirmation, cell-based, CHO, FluxOR thallium flux, duplicate; shares compounds with KCNQ2 pot; CHO-KCNQ2 cells, FluxOR thallium flux fluorescence; potentiation, less the hit threshold, % at 10 µM; 1,200 tested, 68% active; AID 2287, 2010;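 active means fluorescence ratio rising 3 SD or more over the vehicle control mean in both replicates, plus primary screen hit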;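 further: peak minus minimum thallium fluorescence divided by baseline after K/Tl stimulus; 0% = vehicle mean plus 3 SD and 100% = vehicle minus unstimulated blank difference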
Kir21 spec – mouse Kir2.1 channel activation off-target, confirmation, selectivity assay for KCNQ2 potentiator project, cell-based, HEK293, FluxOR thallium flux; shares compounds with KCNQ2 pot; 1,200 tested, 2% active; activity over 3SD threshold, % at 10 µM; HEK293 Kir2.1, FluxOR thallium flux fluorescence; AID 2345, 2010;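 active means fluorescence ratio rise of at least 3 SD above the vehicle-control mean, seen in both replicates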;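 further: 0% = vehicle mean plus 3 SD and 100% = vehicle minus no-stimulus blank window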
KCNQ2 W236L pot – potentiators of retigabine-insensitive KCNQ2 W236L, mechanism study for KCNQ2 potentiator project, cell-based, rat KCNQ2 W236L, CHO, automated patch clamp. shares compounds with KCNQ2 pot. automated patch clamp current. current increase over 3SD of negative controls (%), active compounds read high, % at 25 µM. 940 tested, 10% active;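 active means current increase at least 3 SD of the untreated controls above them in both duplicate recordings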
* hit, by the source's call; i = inactive; nt = no result given.

SMILES	KCNQ2 inh	KCNQ2 pot	Kir21 confirm	HEK293 Tl flux	others
CCN1CCSc2ccc(C(=O)NCc3ccccc3C)cc21	i	nt	nt	nt
Cc1cc(O)c(C(C[N+](=O)[O-])c2ccc(Cl)cc2)c(=O)o1 (centres undefined)	i	nt	nt	nt
CCn1c(CSCc2ccc(C)cc2)nnc1SCC(=O)NCc1ccccc1	i	nt	i	i
Cc1nc2ccccc2n1C1CCN(C(=O)Nc2ccccc2)CC1	i	1.1	nt	nt
Cc1nnc(C)n1/N=C/c1cc(Br)cc(Br)c1O	i	11*	i	i	CHO-K1 Tl ctr=-23;KCNQ1 pot spec=41*;KCNQ2 pot conf=17*;Kir21 spec=-30;KCNQ2 W236L pot=i
COC(=O)c1cccc(OCC(O)Cn2ccnc2)c1 (centres undefined)	i	nt	nt	nt
CC1=C(C(=O)OCC2CCCCC2)C(c2cccc(O)c2)NC(=O)N1 (centres undefined)	i	17*	i	i	CHO-K1 Tl ctr=-11;KCNQ1 pot spec=-21;KCNQ2 pot conf=58*;Kir21 spec=-45;KCNQ2 W236L pot=34%*
CN(C)CC/C=C1\c2ccccc2Sc2ccc(Cl)cc21	i	0.23	26%*	i
COc1cc2c(cc1OC)CN(C(=O)c1ccc3[nH]c(C)c(C)c3c1)CC2	i	nt	nt	nt
COc1ccc(NC(=O)CN(C)C(=O)/C=C/c2cn(-c3ccccc3)nc2-c2ccc(C)cc2)cc1	i	nt	nt	nt
C=C[C@@]1(C)CC(=O)[C@]2(O)[C@@]3(C)[C@@H](O)CCC(C)(C)[C@@H]3[C@H](O)[C@H](OC(C)=O)[C@@]2(C)O1	i	8.9*	i	i	CHO-K1 Tl ctr=-13;KCNQ1 pot spec=-26;KCNQ2 pot conf=7.1*;Kir21 spec=-37;KCNQ2 W236L pot=2.3%*
CCOc1ccccc1NC(=O)C(OC(=O)c1ccc(O)cc1)c1ccccc1 (centres undefined)	i	nt	nt	nt
O=C(CNC(=O)c1ccccn1)N=Nc1c(O)[nH]c2ccccc12	i	1.9	nt	nt
COc1ccc(C[C@H]2CN3C(=NC[C@@H]3C(C)C)N2C[C@H](C)NC(=O)c2ccc(C)c(Br)c2)cc1	i	nt	55%*	i
CCC1CCCCN1C(=O)CCS(=O)(=O)c1ccccc1 (centres undefined)	i	nt	nt	nt
Cc1c(Cl)cccc1Nc1nc(NCCO)c2ccccc2n1	i	nt	35%*	i
COc1cccc(-c2nc(CS(=O)(=O)CC(=O)NC3CCCCC3C)c(C)o2)c1 (centres undefined)	i	nt	nt	nt
C/C(=N\NC(=O)C1CC1)c1ccc(N2CCOCC2)cc1	i	0.08	nt	nt
COc1cc(OC)cc(C(=O)Nc2ccc(C(=O)c3ccncc3)cc2)c1	i	11*	i	i	CHO-K1 Tl ctr=28*;KCNQ1 pot spec=42*;KCNQ2 pot conf=20*;Kir21 spec=-36;KCNQ2 W236L pot=i
Cc1ccccc1C(=O)Nc1ccnn1C1CCN(Cc2cnn(C(C)C)c2)CC1	i	1.3	nt	nt
Cc1csc2c(=O)[nH]cnc12	i	0.07	nt	nt
O=C(CCc1nnc2n(Cc3ccccc3)c(=O)c3ccccc3n12)NCCN1CCOCC1	i	0.71	nt	nt
O=C(C1=C[C@H](c2ccc(C(F)(F)F)cc2)C[C@H](OCCCCO)O1)N1CCN(Cc2ccc3c(c2)OCO3)CC1	i	nt	nt	nt
CS(=O)(=O)N1CCC(C(=O)NCc2ccc(F)cc2)CC1	i	nt	nt	nt
CCOC(=O)NC(=O)CSc1nnc(C2CC2)n1Cc1ccco1	i	nt	nt	nt
SMILES	KCNQ2 inh	KCNQ2 pot	Kir21 confirm	HEK293 Tl flux	others
O=C(Cc1ccccc1)Nc1ccccc1N1CCOCC1	i	nt	nt	nt
O=C(Nc1ccccc1Cc1ccccc1)c1oc2ccccc2c1COc1ccccc1	i	nt	nt	nt
COc1cc(NC(=O)COc2ccc(Cl)cc2)ccc1NC(=O)C(C)C	i	nt	nt	nt
CC(C)(C)OC(=O)NC1CCN(S(=O)(=O)c2ccc3c(c2)OCCO3)CC1	i	0.18	nt	nt
Cc1nc(SCC(=O)N2CCN(c3ccccc3)CC2)n[nH]1	i	nt	nt	nt
COc1ccc(Nc2c3c(nc4ccccc24)CCC3)cc1	i	nt	42%*	i
COc1ccc(CCN(C)C(=O)c2oc3ccccc3c2C)cc1OC	i	0.42	38%*	i
CN(Cc1ccc(Cl)cc1)C(=O)c1ccc2ccccc2n1	i	0.42	nt	nt
COc1ccc(NS(=O)(=O)c2cccc(C(=O)NNC(=O)CNC(=O)c3ccc(C)cc3)c2)cc1	i	nt	nt	nt
COc1ccc(CNS(=O)(=O)CCNC(=O)c2ccc(OC)cc2)cc1	i	nt	nt	nt
CCN(CC)CC#CCC(C)(c1ccccc1)c1ccccc1	i	nt	i	i
COc1cccc(N2CCc3c(C)nc4ccc(Cl)cc4c32)c1	i	nt	20%*	i
CCCC(=O)Nc1ccc(C#Cc2ccccc2)cc1	i	nt	nt	nt
COCCN(C(=O)COC(=O)CCC1CCCC1)c1c(N)n(Cc2ccccc2)c(=O)[nH]c1=O	i	1.4	nt	nt
CC(Sc1cccc[n+]1[O-])C(=O)Nc1ccc(Oc2ccccc2)cc1 (centres undefined)	i	nt	nt	nt
Cc1ccc(S(=O)(=O)N2CCN(C(=O)COC(=O)c3ccc(O)cc3)CC2)c(C)c1	i	nt	nt	nt
CC1CN(C(=O)c2ccc(COc3ccc(C(C)C)cc3)o2)CC(C)O1 (centres undefined)	i	nt	nt	nt
CCOc1cc(CNCCO)cc(Br)c1OCc1ccc(Cl)cc1Cl	-13*	-13	21%*	i
O=C(CN1C(=O)CCC1=O)Nc1ccc(Cc2ccc(NC(=O)CN3C(=O)CCC3=O)cc2)cc1	i	nt	nt	nt
Cc1ccccc1Nc1nc(NCc2ccco2)c2ccccc2n1	-6.3*	-6.3	16%*	i
Cc1ccc(OCC(=O)NCCCNC(=O)c2cccnc2)cc1	i	nt	nt	nt
CS(=O)(=O)c1ccc(C(=O)NC(Cc2ccccc2)c2ccccc2)cc1 (centres undefined)	i	nt	nt	nt
Cc1ccc(NC(=O)COC(=O)C2CC2C)c(S(=O)(=O)N2CCCCC2)c1 (centres undefined)	i	5.3*	i	i	CHO-K1 Tl ctr=-14;KCNQ1 pot spec=-17;KCNQ2 pot conf=-23;Kir21 spec=-50
CN(C)S(=O)(=O)c1cccc(C(=O)Nc2ccccc2N2CCCCC2)c1	i	nt	nt	nt

Screens as filed in PubChem BioAssay.
